These results are taken from PubChem BioAssay AID2029 (NMMLSC, 2009).

Several values for one entry are separate records, joined by “and”; a condition that tells them apart may be missing. Identical values can stand only once. The whole screen tested about 320,000 compounds, of which about 210 (0.066%) were called active. The full list was thinned out, with actives kept by preference. Values without a mark were called inactive.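 Rule for the calls: active = GFP response relative to DMSO above a set limit, near the screen mean plus 3 SD (cut at about 150% in these data); inconclusive = Fewer than 70 cells measured for a yeast strain; inactive = the rest.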

This assay is described as follows: TOR pathway RTG branch CIT2 reporter changes – S. cerevisiae, GFP fusion, multiplex flow cytometry, MLPCN library, primary screen (AID 2029).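 Note: ratio of well median GFP fluorescence to mean of DMSO wells on the plate.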 Particulars: S. cerevisiae CIT2-GFP strain, 3 h, at 10 µM, hits give high values, 100 means same as DMSO wells. A general note: Flow cytometry measures light scatter and fluorescence of single cells or particles in a stream.
Take `Cc1ccc(C(=O)Nc2ccn(C)n2)cc1`: the GFP response vs DMSO is 109%.

`COc1cc(CO)c(C2(CO)CCCC2)cc1OC`: the GFP response vs DMSO was 94.8%. As to `CC(Oc1ccc(Cl)cc1)c1ccnn1S(C)(=O)=O` (centres undefined), the GFP response vs DMSO was 88.9%.

In the case of `CCCCOc1ccc(C(=O)NCC(=O)OCC(=O)c2c(N)n(C)c(=O)n(C)c2=O)cc1`, the GFP response vs DMSO is 92.4%.

For `CCc1n[nH]c(=S)n1/N=C/c1c[nH]c2ccc(Br)cc12`, the GFP response vs DMSO is 106%.

Consider `CC(C)c1ccc2c(c1)c(SC(C)(C)C)c(CC(C)(C)C(=O)O)n2Cc1ccc(Cl)cc1`, for which the GFP response vs DMSO was 112% and 88.8%. On to `CCOc1ccc(OCC)c(NC(=O)CSc2nnc(Cn3cnc4ccccc43)n2C)c1`, for which the GFP response vs DMSO was 99%. Consider `O=C(Oc1cccc(C(=S)N2CCOCC2)c1)c1cccc(Cl)c1`, for which the GFP response vs DMSO is 94.4%. With `Cc1cccc(C)c1NC(=O)C(Cl)C(=O)c1ccccc1` (centres undefined) the figure was 87.7%; with `CCOCCc1nn2c(=O)cc(CSCC(=O)Nc3cccc(C)c3C)nc2s1`, 96.3%. With `Cc1cc(C)cc(NS(=O)(=O)c2ccc(Oc3ncc(C(F)(F)F)cc3Cl)cc2)c1` the figure was 99.4%. Under `CC(C)(C)n1nc(Cc2cccc3ccccc23)c(C#N)c1N` stands 91.2%; under `CCc1nc2cccnc2n1-c1ccc(C(=O)O)cc1`, 102%; under `CCCOc1ccc(C2NC(=O)NC(c3ccccc3)=C2C(C)=O)cc1OCC` (centres undefined), 98.7%. For the compound `CC[n+]1cc(C)ccc1/C=C/c1ccc(N(C)C)cc1`, the GFP response vs DMSO is 158% (active). With `CO[C@H]1[C@@H]2C=CO[C@@H](O[C@H]3O[C@@H](CO)[C@H](O)[C@@H](O)[C@@H]3O)[C@@H]2[C@@]2(CO)O[C@@H]12` the figure was 109%; with `Oc1cccc2ccc(/C=C/c3ccc(Br)s3)nc12`, 98.5%; with `O=C(NCc1cc(F)cc(C(F)(F)F)c1)C1CCC(=O)N(C2CCCC2)C1` (centres undefined), 98.4%. Consider `Cc1cccc(N(C)C(=O)c2cc(S(=O)(=O)N3CCCCC3)c[nH]2)c1`, for which the GFP response vs DMSO is 105%. Consider `O=S(=O)(c1ccc(F)cc1)N1CCN=C1SCc1cccc(F)c1`, for which the GFP response vs DMSO is 104%. For the compound `O=C(NNc1cc(Cl)ccc1Cl)c1cccnc1Cl`, the GFP response vs DMSO was 107%. With `Nc1ccc(OCC(O)C[n+]2ccc(CCS(=O)(=O)[O-])cc2)cc1` (centres undefined) the figure was 90%; with `O=c1[nH]c(CN2CCN(S(=O)(=O)c3ccc4c(c3)OCCO4)CC2)nc2sc3c(c12)CCCC3`, 101%; with `COc1cc(/C=C/C(=O)O)cc(S(=O)(=O)Nc2ccccc2SC)c1OC`, 110%. With `O=C(O)CC(SCC(=O)Nc1ccc(Br)cc1)C(=O)O` (centres undefined) the figure was 101%; with `Cc1noc(C)c1CSc1nc2cc(S(=O)(=O)N3CCOCC3)ccc2o1`, 111%; with `COc1ccc(CCNC(=O)C(=O)Nc2ccc3nc4n(c(=O)c3c2)CCCCC4)cc1OC`, 96.1%. With `Cc1cc(C(=O)COc2ccccc2Cl)c(C)n1C1CC1` the figure was 80.4%; with `O=C(CN1CCOCC1)N1CCCc2c1c(=O)oc1ccc(OCc3ccccc3)cc21`, 99%; with `CC1(C)CC(CNCCC(c2ccc(F)cc2)c2ccco2)CCO1` (centres undefined), 109%. In the case of `COc1cc(C(=O)N(C)Cc2cccc(OC)c2OC)ccc1OCC(=O)Nc1cccc(C(F)(F)F)c1`, the GFP response vs DMSO was 101%.

On to `CC(C)NC(=O)C(c1ccc(F)cc1)N(C(=O)CCC(=O)Nc1ccccn1)c1ccccc1F` (centres undefined), for which the GFP response vs DMSO was 88.4%. For the compound `Cc1ccccc1OC(=O)Cn1c(C(F)(F)F)nc2ccccc21`, the GFP response vs DMSO is 84.2%. With `O=c1/c(=C/c2ccc(CNS(=O)(=O)c3ccccc3)o2)sc2n1CCN=2` the figure was 107%. With `Cc1cc(C(=O)CC#N)c(C)n1-c1c(C)n(C)n(-c2ccccc2)c1=O` the figure was 92.1%; with `Cn1ccc(NC(=O)Nc2ccc(Cl)cc2)n1`, 95.9%; with `OCCN1CCOCCOCCN(CCO)CCN(CCO)CC1`, 90.9%. With `COc1cc(NS(=O)(=O)c2ccc(N/C=C(\C=O)c3nc4cc(Cl)ccc4o3)cc2)nc(OC)n1` the figure was 103%.

For `Cc1cccc([C@@H]2[C@@H]3C(=O)N(C)C(=O)[C@@H]3[C@@H]3C(=O)Nc4ccccc4C(=O)N23)c1`, the GFP response vs DMSO is 87.5%. `COc1ccc(C(=O)COC(=O)c2c(C)noc2C)cc1Cl`: the GFP response vs DMSO was 98.9%. With `Cc1cc(N=Nc2ccc3ccccc3c2)ccc1O` the figure was 97.3%; with `Cc1ccc2nc(N(CCN(C)C)C(=O)C3=COCCO3)sc2c1`, 161% (active).

With `O=C(c1ccc(F)cc1)c1cn(Cc2ccc(F)cc2)c2cc3c(cc2c1=O)OCCO3`, the GFP response vs DMSO is 97%.

Take `CCn1c(SCC(=O)Nc2ccccc2F)nc2c(c1=O)SC(C)C2` (centres undefined): the GFP response vs DMSO was 100%. Under `COc1ccc(C)cc1Nc1n[n+](-c2ccccc2)c(-c2cccc(Cl)c2Cl)s1` stands 112%; under `Cc1ccc(S(=O)(=O)NCCCn2ccnc2)cc1C(=O)NC(C)C`, 99.8%; under `CCOc1ccc(Nc2nc(Cc3nnc(SCC(=O)c4ccc(C)cc4)o3)cs2)cc1`, 89.8%. Under `CN(Cc1ccccc1)C(=O)C(=O)c1cn(CC(=O)N2CCCC2)c2ccccc12` stands 154% (active). With `CC1CCCCC1NC(=O)COc1ccc(C#N)cc1` (centres undefined) the figure was 100%; with `CCc1cccc2c3c([nH]c12)C(CC)(CC(=O)O)OCC3` (centres undefined), 83.9%. For `NC(=O)c1ncc(C(F)(F)F)cc1Oc1ccc(F)cc1`, the GFP response vs DMSO is 99.4%. With `COc1ccccc1NC(=O)C[n+]1ccccc1` the figure was 120%; with `O=C(CSc1nnc(Nc2ccccc2F)s1)NC1CCCC1`, 85.1%. With `CCOc1ccc(NS(=O)(=O)c2ccc(C)c(C(N)=O)c2)cc1` the figure was 94%; with `NC(=S)Nc1c(Cl)cccc1Cl`, 104%. In the case of `CCN(CC(=O)Nc1c(F)cccc1F)C(=O)CN1c2cccc3cccc(c23)S1(=O)=O`, the GFP response vs DMSO is 104%. With `C=CCNc1nc(Nc2ccc(Cl)cc2)nc(OC)n1` the figure was 87%; with `CCOC(=O)CSc1nc(N2CCOCC2)c2c(c1C#N)CC(C(C)C)OC2` (centres undefined), 104%; with `CC(=O)N(CCCN(C)C)c1nc2ccc(C)cc2s1`, 111%.
